# According to PubChem BioAssay:
# Active and inactive are the calls of the source. How the calls were made is not given here.
# Target: Pantothenate synthetase (Mycobacterium tuberculosis (strain ATCC 25618 / H37Rv)) (UniProt P9WIL5)
# Test: Coupled enzyme confirmation of inhibitors against recombinant Mtb PanC (AID 375);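 further: 0% = full reaction with vehicle and 100% = no enzyme background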
# Conditions: coupled enzyme assay; at 10 µM, hits give high values
# Pantothenate synthetase (Mycobacterium tuberculosis (strain ATCC 25618 / H37Rv)), sequence (P9WIL5 whole entry, looked up): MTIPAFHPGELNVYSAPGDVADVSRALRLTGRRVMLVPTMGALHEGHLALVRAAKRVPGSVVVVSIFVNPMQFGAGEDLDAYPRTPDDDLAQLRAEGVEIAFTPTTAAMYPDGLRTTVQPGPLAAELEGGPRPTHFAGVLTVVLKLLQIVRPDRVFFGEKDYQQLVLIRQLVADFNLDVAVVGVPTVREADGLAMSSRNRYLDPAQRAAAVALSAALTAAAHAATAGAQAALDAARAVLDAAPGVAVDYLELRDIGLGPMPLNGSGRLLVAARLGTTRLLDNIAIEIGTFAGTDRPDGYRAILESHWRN
row,Compound,inhibition
1,CCn1cc(C(=O)N=c2sc3ccccc3n2C)c(=O)c2ccc(C)nc21,0% (inactive)
2,Cc1[nH]n(C(N)=S)c(=O)c1C(c1ccccc1)C(C#N)C#N (stereo not given),0% (inactive)
3,CC(=O)c1ccc(-n2nnnc2SCC(=O)N2CCc3ccccc3C2)cc1,0% (inactive)
4,CCCc1cc(=O)[nH]c(Nc2ccc(OC)c(Cl)c2)n1,3% (inactive)
5,CC1(C)S[C@@H]2[C@H](NC(=O)[C@H](N)c3ccccc3)C(=O)N2[C@H]1C(=O)O,2% (inactive)
6,COC(=O)C1=C(C)n2nnnc2NC1c1ccc(Cl)cc1 (stereo not given),2% (inactive)
7,CNC(=O)CC(C(=O)O)c1ccc(OC(C)C)cc1 (stereo not given),0% (inactive)
8,COc1cccc(C2C(C(=O)c3ccc(C)o3)=C(O)C(=O)N2CCCN(C)C)c1 (stereo not given),0% (inactive)
9,CC(=O)Nc1ccccc1OCC(=O)c1cc(C)n(Cc2cccs2)c1C,0% (inactive)
10,Cn1c(=N)n(CC(=O)O)c2ccccc21,9% (inactive)
11,N#Cc1nc(-c2ccccc2Cl)oc1N1CCOCC1,0% (inactive)
12,COc1ccc(CCNC(=O)c2cc3sc(Cl)cc3n2C)cc1OC,0% (inactive)
13,COC(=O)CSc1cc(C)nc(NC(C)=O)n1,4% (inactive)
14,Cc1cccc(Cc2nnc(NC(=O)c3cccc(S(=O)(=O)N4CCOCC4)c3)s2)c1,0% (inactive)
15,COc1ccc(-c2noc(-c3ccccc3C(=O)NCc3ccco3)n2)cc1,3% (inactive)
16,COc1ccc(-c2noc(CSc3nc4ccccc4c(=O)n3-c3ccccc3)n2)cc1OC,1% (inactive)
17,COC(=O)c1[nH]c2ccc(C)cc2c1NC(=O)CN1CCCC(C)(C)C1,0% (inactive)
18,COc1ccccc1N1CCN(C(=O)c2ccc(CS(=O)(=O)c3ccccc3OC)o2)CC1,8% (inactive)
19,Cc1cc(C)nc(SCC(=O)Nc2ncc3c(n2)CCCC3=O)n1,0% (inactive)
20,CCOC(=O)N1CCC(NC(=O)CCC(=O)N2CC(C)Oc3ccc(Cl)cc32)CC1 (stereo not given),2% (inactive)

row,Compound,inhibition
1,O=C(c1cnn2c(C(F)(F)F)cc(-c3ccco3)nc12)N1CCc2ccccc2C1,3% (inactive)
2,COCCCNC(=O)Cn1cc2c(n1)CCC(C)C2 (stereo not given),3% (inactive)
3,O=C(NCCCN1CCCC1=O)c1ccc2c(c1)NC(=O)C(N1CCOCC1)S2 (stereo not given),2% (inactive)
4,Cc1cccc(NC(=O)C2CCCN2C(=O)OCC(C)C)c1C (stereo not given),0% (inactive)
5,CCc1nnc(NC(=O)c2ccc(-c3cccc(C(F)(F)F)c3)o2)s1,0% (inactive)
6,O=C(COC(=O)C1CC2C=CC1C2)Nc1ccc2c(c1)OC(F)(F)O2 (stereo not given),0% (inactive)
7,C/C=C/CSc1nc2c(c(=O)[nH]c(=O)n2C)n1Cc1ccc(C)cc1,4% (inactive)
8,CC(C)N(C(=O)COC(=O)c1ccc(O)cc1)C(C)C,1% (inactive)
9,CCCC(CCC)C(=O)OC1C[C@H]2CC[C@@H](C1)[N+]2(C)C (stereo not given in full),0% (inactive)
10,C[C@]12C=CC(=O)C=C1CC[C@@H]1[C@@H]2[C@@H](O)C[C@@]2(C)[C@H]1CC[C@]2(O)C(=O)COC(=O)CCC(=O)O,0% (inactive)
11,CCOc1ccc2nc(N3CCC(C(=O)N4CCN(C5CCCCC5)CC4)CC3)sc2c1,0% (inactive)
12,O=C(NCc1ccccc1)c1cc(-c2ccco2)on1,0% (inactive)
13,Cc1nn(-c2ccccc2)c(Cl)c1C1C(C#N)=C(N)OC2=C1C(=O)CC(C)(C)C2 (stereo not given),0% (inactive)
14,Cc1onc(-c2ccccc2)c1C(N)=O,0% (inactive)
15,CCOc1ccc(S(=O)(=O)N(C)C)cc1-c1nc2c(C(C)(C)C)nn(C)c2c(=O)[nH]1,0% (inactive)
16,O=C(Nn1cnnc1)c1cc2c(s1)CCCC2,0% (inactive)
17,COc1ccc(OC)c(NC(=O)CCN2CCC(C)CC2)c1,0% (inactive)
18,CC1(C)Cc2noc(N)c2C(C)(C)N1O,0% (inactive)
19,CCOCCCNC(=O)C1CCCN(S(=O)(=O)CC)C1 (stereo not given),0% (inactive)
20,O=C(c1ccc(S(=O)(=O)N2CCC(c3nc4ccccc4s3)CC2)cc1)N1CCOCC1,0% (inactive)
